Legend:
Assay in all cases: DAPPL (digital affinity profiling via proximity ligation, sequencing); 10 mM Tris-HCl pH 7.5, 50 mM NaCl, 1 mM DTT, 4% glycerol, room temperature, 30 min; GST-TFs on glutathione beads, 16-mer random dsDNA library, 0.1% formaldehyde crosslink after washing; high values mean tight binding
Details in all cases: protein: recombinant; tags: N-terminal GST; dsDNA, one strand shown
ERF = target: T1, ERF (Homo sapiens, UniProt P50548 1-548)
T1 sequence: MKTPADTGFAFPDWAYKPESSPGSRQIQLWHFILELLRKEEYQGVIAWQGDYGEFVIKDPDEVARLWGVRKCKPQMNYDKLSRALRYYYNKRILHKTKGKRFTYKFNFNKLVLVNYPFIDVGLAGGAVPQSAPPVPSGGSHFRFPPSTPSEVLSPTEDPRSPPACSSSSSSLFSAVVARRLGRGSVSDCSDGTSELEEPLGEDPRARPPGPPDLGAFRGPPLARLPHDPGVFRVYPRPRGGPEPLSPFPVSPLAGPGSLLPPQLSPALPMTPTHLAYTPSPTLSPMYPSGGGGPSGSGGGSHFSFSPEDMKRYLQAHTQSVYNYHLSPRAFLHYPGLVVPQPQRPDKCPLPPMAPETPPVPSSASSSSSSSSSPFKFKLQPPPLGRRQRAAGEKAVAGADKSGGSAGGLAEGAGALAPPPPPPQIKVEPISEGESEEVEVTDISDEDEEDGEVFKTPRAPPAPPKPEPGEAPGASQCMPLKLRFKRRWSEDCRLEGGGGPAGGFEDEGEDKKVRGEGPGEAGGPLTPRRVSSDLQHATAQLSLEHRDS
Summary of the method: (§1)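 Sequencing on an Illumina NextSeq500 followed washing, crosslinking with 0.1% formaldehyde, proximity ligation (BsaI/T4 ligase, 1 h, 37 °C) and PCR amplification of pools that had been incubated for 30 min at room temperature with 200 nmole of a random double-stranded 16-mer DNA library in Tris/NaCl/DTT/glycerol buffer. Each pool held DNA-barcoded human transcription factors, expressed in yeast as GST fusions and captured on glutathione beads, plus a tag-only sample. Binding signal is a hexamer's read frequency for a factor divided by its frequency in the tag-only sample.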

ETV3L = target: T2, ETV3L (Homo sapiens, UniProt Q6ZN32 1-361)
T2 sequence: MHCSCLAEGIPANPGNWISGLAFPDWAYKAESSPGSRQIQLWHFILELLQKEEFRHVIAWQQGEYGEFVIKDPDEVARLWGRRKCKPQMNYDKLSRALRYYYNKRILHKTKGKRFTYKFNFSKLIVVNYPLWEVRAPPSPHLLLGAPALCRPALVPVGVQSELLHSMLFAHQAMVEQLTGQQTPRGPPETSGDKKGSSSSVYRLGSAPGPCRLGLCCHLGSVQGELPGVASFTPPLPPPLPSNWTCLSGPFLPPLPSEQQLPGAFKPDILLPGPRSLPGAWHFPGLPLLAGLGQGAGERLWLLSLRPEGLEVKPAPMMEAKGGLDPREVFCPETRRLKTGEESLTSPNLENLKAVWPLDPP
Summary of the method: as §1

ETS2 = target: T3, ETS2 (Homo sapiens, UniProt P15036 1-469)
T3 sequence: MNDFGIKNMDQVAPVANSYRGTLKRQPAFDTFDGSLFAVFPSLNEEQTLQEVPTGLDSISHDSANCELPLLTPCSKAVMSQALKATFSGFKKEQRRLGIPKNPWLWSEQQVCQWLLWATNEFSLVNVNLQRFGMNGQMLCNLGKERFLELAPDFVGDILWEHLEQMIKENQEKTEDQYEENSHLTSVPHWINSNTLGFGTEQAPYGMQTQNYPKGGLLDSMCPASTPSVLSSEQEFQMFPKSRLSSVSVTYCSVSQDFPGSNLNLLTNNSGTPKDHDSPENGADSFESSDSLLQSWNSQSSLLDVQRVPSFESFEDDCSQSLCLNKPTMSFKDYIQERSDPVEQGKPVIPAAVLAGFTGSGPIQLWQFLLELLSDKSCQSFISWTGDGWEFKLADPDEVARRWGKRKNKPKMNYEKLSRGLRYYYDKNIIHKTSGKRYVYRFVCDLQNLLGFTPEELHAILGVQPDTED
Summary of the method: as §1

SPDEF = target: T4, SPDEF (Homo sapiens, UniProt O95238 1-335)
T4 sequence: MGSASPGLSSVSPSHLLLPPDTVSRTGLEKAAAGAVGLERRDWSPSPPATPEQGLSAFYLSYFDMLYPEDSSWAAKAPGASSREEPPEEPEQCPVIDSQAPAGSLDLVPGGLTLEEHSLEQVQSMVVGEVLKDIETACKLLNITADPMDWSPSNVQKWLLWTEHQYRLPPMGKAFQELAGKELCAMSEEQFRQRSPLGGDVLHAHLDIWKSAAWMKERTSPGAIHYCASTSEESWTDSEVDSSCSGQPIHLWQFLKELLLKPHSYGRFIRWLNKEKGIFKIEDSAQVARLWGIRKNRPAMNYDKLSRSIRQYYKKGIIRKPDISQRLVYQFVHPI
Summary of the method: as §1

ETV7 = target: T5, ETV7 (Homo sapiens, UniProt Q9Y603 1-341)
T5 sequence: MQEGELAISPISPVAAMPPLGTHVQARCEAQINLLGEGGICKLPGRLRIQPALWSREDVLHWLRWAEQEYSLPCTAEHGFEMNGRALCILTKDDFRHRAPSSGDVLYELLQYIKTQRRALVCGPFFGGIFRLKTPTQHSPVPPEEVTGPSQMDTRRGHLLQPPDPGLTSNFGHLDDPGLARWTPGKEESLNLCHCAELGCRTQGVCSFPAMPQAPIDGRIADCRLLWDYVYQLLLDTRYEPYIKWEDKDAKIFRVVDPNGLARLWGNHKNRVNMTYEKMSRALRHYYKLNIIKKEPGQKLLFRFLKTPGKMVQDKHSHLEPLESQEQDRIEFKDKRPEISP
Summary of the method: as §1

ELF5 = target: T6, ELF5 (Homo sapiens, UniProt Q9UKW6-2 1-255)
T6 sequence: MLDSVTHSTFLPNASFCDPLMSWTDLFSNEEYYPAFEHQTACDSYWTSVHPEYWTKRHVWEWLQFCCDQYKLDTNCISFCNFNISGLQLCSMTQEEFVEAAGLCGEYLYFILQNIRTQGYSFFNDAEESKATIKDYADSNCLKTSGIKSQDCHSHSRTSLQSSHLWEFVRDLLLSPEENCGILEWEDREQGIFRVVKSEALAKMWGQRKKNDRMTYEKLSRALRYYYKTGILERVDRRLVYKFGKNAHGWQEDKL
Summary of the method: as §1

ETV3 = target: T7, ETV3 (Homo sapiens, UniProt P41162-2 1-143)
T7 sequence: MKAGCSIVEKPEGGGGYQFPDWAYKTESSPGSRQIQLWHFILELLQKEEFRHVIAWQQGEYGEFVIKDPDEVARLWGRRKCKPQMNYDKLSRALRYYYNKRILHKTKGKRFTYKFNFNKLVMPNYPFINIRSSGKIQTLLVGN
Summary of the method: as §1

ETV6 = ETV6 (Homo sapiens, UniProt P41212 1-452)
Summary of the method: as §1

ETV6, sequence (P41212 whole entry): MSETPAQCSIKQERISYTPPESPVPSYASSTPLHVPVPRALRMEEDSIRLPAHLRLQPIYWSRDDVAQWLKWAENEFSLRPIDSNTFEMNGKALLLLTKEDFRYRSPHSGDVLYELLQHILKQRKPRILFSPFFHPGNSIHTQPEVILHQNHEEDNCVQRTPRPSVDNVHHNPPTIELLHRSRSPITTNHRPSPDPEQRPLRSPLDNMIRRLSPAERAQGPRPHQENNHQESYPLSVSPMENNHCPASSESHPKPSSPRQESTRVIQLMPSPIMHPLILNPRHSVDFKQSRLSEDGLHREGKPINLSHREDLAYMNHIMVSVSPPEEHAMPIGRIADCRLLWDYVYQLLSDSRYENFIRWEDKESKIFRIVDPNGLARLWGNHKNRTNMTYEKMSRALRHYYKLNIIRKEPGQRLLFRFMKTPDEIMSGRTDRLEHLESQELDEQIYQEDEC

Row | Sequence | binding signal (ERF) | binding signal (ETV3L) | binding signal (ETS2) | binding signal (SPDEF) | binding signal (ETV7) | binding signal (ELF5) | binding signal (ETV3) | binding signal (ETV6)
1 | TAAGAT | 1.3 fold enrichment (6-mer frequency, TF over GST control) | 1.12 fold enrichment (6-mer frequency, TF over GST control) | 1.19 fold enrichment (6-mer frequency, TF over GST control) | 1.31 fold enrichment (6-mer frequency, TF over GST control) | 1.19 fold enrichment (6-mer frequency, TF over GST control) | 1.11 fold enrichment (6-mer frequency, TF over GST control) | 1.2 fold enrichment (6-mer frequency, TF over GST control) | 1.28 fold enrichment (6-mer frequency, TF over GST control)
2 | GATCTC | 1.22 fold enrichment (6-mer frequency, TF over GST control) | 1.25 fold enrichment (6-mer frequency, TF over GST control) | 1.31 fold enrichment (6-mer frequency, TF over GST control) | 1.42 fold enrichment (6-mer frequency, TF over GST control) | 1.29 fold enrichment (6-mer frequency, TF over GST control) | 1.21 fold enrichment (6-mer frequency, TF over GST control) | 1.29 fold enrichment (6-mer frequency, TF over GST control) | 1.15 fold enrichment (6-mer frequency, TF over GST control)
3 | TCTTGG | 1.4 fold enrichment (6-mer frequency, TF over GST control) | 1.43 fold enrichment (6-mer frequency, TF over GST control) | 1.27 fold enrichment (6-mer frequency, TF over GST control) | 1.27 fold enrichment (6-mer frequency, TF over GST control) | 1.38 fold enrichment (6-mer frequency, TF over GST control) | 1.31 fold enrichment (6-mer frequency, TF over GST control) | 1.29 fold enrichment (6-mer frequency, TF over GST control) | 1.19 fold enrichment (6-mer frequency, TF over GST control)
4 | TCAATA | 1.24 fold enrichment (6-mer frequency, TF over GST control) | 1.24 fold enrichment (6-mer frequency, TF over GST control) | 1.15 fold enrichment (6-mer frequency, TF over GST control) | 1.17 fold enrichment (6-mer frequency, TF over GST control) | 1.26 fold enrichment (6-mer frequency, TF over GST control) | 1.08 fold enrichment (6-mer frequency, TF over GST control) | 1.23 fold enrichment (6-mer frequency, TF over GST control) | 1.14 fold enrichment (6-mer frequency, TF over GST control)
5 | ATTCCG | 1.58 fold enrichment (6-mer frequency, TF over GST control) | 1.74 fold enrichment (6-mer frequency, TF over GST control) | 1.78 fold enrichment (6-mer frequency, TF over GST control) | 1.85 fold enrichment (6-mer frequency, TF over GST control) | 1.62 fold enrichment (6-mer frequency, TF over GST control) | 2.17 fold enrichment (6-mer frequency, TF over GST control) | 1.89 fold enrichment (6-mer frequency, TF over GST control) | 1.78 fold enrichment (6-mer frequency, TF over GST control)
6 | CTGACT | 1.33 fold enrichment (6-mer frequency, TF over GST control) | 1.22 fold enrichment (6-mer frequency, TF over GST control) | 1.42 fold enrichment (6-mer frequency, TF over GST control) | 1.22 fold enrichment (6-mer frequency, TF over GST control) | 1.33 fold enrichment (6-mer frequency, TF over GST control) | 1.32 fold enrichment (6-mer frequency, TF over GST control) | 1.28 fold enrichment (6-mer frequency, TF over GST control) | 1.24 fold enrichment (6-mer frequency, TF over GST control)

Reference: article PMC7862700, “An all-to-all approach to the identification of sequence-specific readers for epigenetic DNA modifications on cytosine”
